Source: PubChem (several laboratories)
Only some compounds are listed: those with a hit (about 3.2% of all), similar ones and a draw of the others.
CHT block – inhibitors of human choline transporter CHT. High affinity choline transporter 1 (Homo sapiens), Q9GZV3. AID 488975, 2010. B-score at 10 µM. CHT-expressing cells, membrane potential dye, choline response; hits give low values. hit rate 0.86% among 310,000;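 active = B-score over 3 SD under the library average, and starting fluorescence ratio not unusually high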;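 note: choline stimulus applied at its EC90 after an EC20 pre-addition; B-score computed on integrated fluorescence ratio after choline addition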
ANO1 block – TMEM16A chloride channel inhibitors, primary screen, cell-based, HTS; HEK293 TMEM16A/YFP iodide influx fluorescence, ionomycin; normalized B-score (activity score, 25-100; higher = stronger inhibition) at 10 µM; hit rate 1.2% among 310,000;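 active = ratio plate-corrected score three or more library SD toward inhibition, starting fluorescence score within five deviations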;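 note: score derived from kinetic fluorescence span divided by baseline fluorescence per well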
Target sequence (Q8BHY3 whole entry, looked up): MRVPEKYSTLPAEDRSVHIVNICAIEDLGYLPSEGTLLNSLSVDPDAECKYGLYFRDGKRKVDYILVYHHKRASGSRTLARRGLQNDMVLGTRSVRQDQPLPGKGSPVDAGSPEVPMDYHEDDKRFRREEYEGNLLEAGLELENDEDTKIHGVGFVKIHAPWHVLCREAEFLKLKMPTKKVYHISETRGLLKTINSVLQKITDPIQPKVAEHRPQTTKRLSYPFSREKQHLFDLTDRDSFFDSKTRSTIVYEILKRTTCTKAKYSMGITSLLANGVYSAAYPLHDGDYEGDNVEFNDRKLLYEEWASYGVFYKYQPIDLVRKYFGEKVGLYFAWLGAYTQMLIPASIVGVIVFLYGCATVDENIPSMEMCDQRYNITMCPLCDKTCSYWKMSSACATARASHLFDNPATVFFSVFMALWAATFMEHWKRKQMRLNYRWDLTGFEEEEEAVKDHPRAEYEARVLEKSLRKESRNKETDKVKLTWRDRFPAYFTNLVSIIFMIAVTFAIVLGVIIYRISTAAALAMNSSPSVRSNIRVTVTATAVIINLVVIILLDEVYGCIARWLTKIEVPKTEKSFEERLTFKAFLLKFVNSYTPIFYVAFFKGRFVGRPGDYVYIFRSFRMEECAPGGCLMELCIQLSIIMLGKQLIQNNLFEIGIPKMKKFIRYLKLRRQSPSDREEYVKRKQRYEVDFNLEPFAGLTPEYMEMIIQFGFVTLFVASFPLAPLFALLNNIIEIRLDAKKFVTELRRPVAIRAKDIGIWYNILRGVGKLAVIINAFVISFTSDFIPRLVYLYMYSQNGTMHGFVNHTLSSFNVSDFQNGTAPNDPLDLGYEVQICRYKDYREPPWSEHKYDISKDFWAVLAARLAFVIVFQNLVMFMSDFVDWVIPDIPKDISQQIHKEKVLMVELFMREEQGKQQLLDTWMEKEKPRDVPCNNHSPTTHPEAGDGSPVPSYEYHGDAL
PHOSPHO1 inh – PubChem AID 1565. hit rate 1.1% among 290,000. recombinant PHOSPHO1, absorbance phosphatase assay. Phosphoethanolamine/phosphocholine phosphatase (Homo sapiens), Q8TCT1. inhibition, % at 13.3 µM; in the data active = inhibition above about 60%
HDAC3 inhib – HDAC3 deacetylase inhibitors, primary screen, biochemical, fluorescence, cell-free homogeneous | Histone deacetylase 3 (Homo sapiens), O15379 | recombinant HDAC3, fluorogenic peptide/trypsin coupled | inhibition, % at 8.3 µM | hit rate 0.15% among 320,000 | AID 2718, 2010; in the data active = inhibition above about 26%, passing the limit was not always enough
CHT PAM – CHT positive allosteric modulators, primary screen, cell-based, membrane potential dye, choline EC20; CHT-expressing cells; hits give high values; LV-AA mutant CHT in HEK293 cells; hit rate 0.49% among 310,000; B-score at 10 µM; AID 488977, 2010; High affinity choline transporter 1 (Homo sapiens), Q9GZV3;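 active = initial fluorescence not abnormally high and integrated response B-score, plate-corrected, over 3 SD above library mean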
ANO1 activ – TMEM16A chloride channel activators or potentiators, primary screen, cell-based, HTS; HEK293 TMEM16A/YFP-H148Q/I152L, iodide quench fluorescence; hits give low values; hit rate 0.3% among 340,000; Anoctamin-1 (Mus musculus), Q8BHY3; B-score at 10 µM;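 active = fluorescence-ratio B-score plate-corrected deviation score at least 3 library SD below zero, with starting fluorescence score within 5 deviations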;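 note: channel opened by trigger with iodide after compound preincubation; score built on the fluorescence ratio of max minus min over baseline; more negative score means more quench and so TMEM16A activation or potentiation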
Hits are given with their value; . = inactive; / = no result shown.

SMILES	CHT block	ANO1 block	PHOSPHO1 inh	HDAC3 inhib	CHT PAM	ANO1 activ
COc1ccccc1N1CCN(Cc2nc(-c3ccc(F)cc3)oc2C)CC1	.	.	.	.	.	.
CCCCC1(C)OC(=O)C(=Cc2ccc(-c3ccc(Cl)c(C(=O)O)c3)o2)C(=O)O1 (stereo not drawn)	.	.	85.9	.	.	.
CCn1c(C)nc2cc(C(=O)NNC(=O)c3ccc(Cl)nc3)ccc21	.	.	.	.	.	.
COc1ccc(NC(=O)C(c2ccccc2)c2ccccc2)c(OC)c1	.	.	/	.	.	.
CSc1nc(C=Nc2ccccc2Cl)c(O)n1Cc1cccc(Cl)c1	.	.	88.2	.	.	.
O=C(/C(N=Nc1cccc(C(F)(F)F)c1)=C(/O)c1cccs1)C(F)(F)F	.	100	.	.	.	.
Cc1ccc(C(=O)NC2CCN(S(=O)(=O)c3ccc(C)cc3)CC2)cc1	.	.	.	.	.	.
COc1ccc(C2c3c(c(C)c(C)oc3=O)Oc3c(C)c(C)oc(=O)c32)cc1	/	/	/	.	/	.
Cc1ccc(C(=O)CSc2nnc(-c3ccc4[nH]c(C)c(C)c4c3)o2)cc1C	.	.	74.2	.	.	.
CCOC(=O)N1CCN(C(=O)c2c[nH]c3ccc(S(=O)(=O)N(C)c4cccc(C)c4)cc3c2=O)CC1	.	.	.	.	.	-6.3
O=C(O)c1ccc(Cl)c(S(=O)(=O)N(Cc2ccccc2)c2ccc(Cl)cc2)c1	.	.	.	.	.	.
Cn1cccc1/C=N/n1c(-c2ccc(Cl)cc2Cl)n[nH]c1=S	.	.	77	.	.	.
Cc1cc(OC(C)C(=O)NCc2ccccn2)c2c(C)c(Cc3ccccc3)c(=O)oc2c1 (stereo not drawn)	.	.	.	.	.	.
CC(CCc1ccccc1)NC(=O)CCC(=O)N1CCC(C(=O)O)CC1 (stereo not drawn)	.	.	.	.	.	.
Nc1nonc1C(=O)N1CCCC1	.	.	.	.	.	.
N#CC1=C2SCN(c3ccccc3)CN2C(=O)CC1c1c(Cl)cccc1Cl (stereo not drawn)	.	.	91.5	60.7	.	.
COc1ccc(NC(=O)c2cc(-c3cccnc3)nc3ccc(C)cc23)cc1OC	/	/	.	/	/	.
COc1cccc(NC(=O)CN(C)C(=O)c2ccc(NC3CC3)c([N+](=O)[O-])c2)c1	/	/	/	.	/	.
C/C(=N\Nc1ccc2nncn2n1)c1ccc(Br)s1	.	.	.	.	.	.
O=C(Nc1ccc(C2=NCCN2)cc1)c1ccc(C(=O)Nc2ccc(C3=NCCN3)cc2)c([N+](=O)[O-])c1	.	.	.	.	.	.
O=C(NC(Nc1ncc(S(=O)(=O)c2ccc([N+](=O)[O-])cc2)s1)(C(F)(F)F)C(F)(F)F)c1ccc(Cl)cc1	.	100	.	.	.	.
O=C(Nc1ccccc1)c1ccc(NCc2cccnc2)c(S(=O)(=O)N2CCOCC2)c1	.	.	.	.	.	-6.81
CC1=NN(c2nc(-c3ccc(C)cc3)cs2)C(=O)C1N=Nc1ccc(C(N)=O)cc1 (stereo not drawn)	.	.	.	.	.	-16
COc1ccc(CCNC(=S)N2CCN(S(=O)(=O)c3cccc(F)c3)CC2)cc1	.	.	/	.	.	.
O=C(OCc1csc(-c2ccccc2)n1)c1cccs1	.	.	63.2	.	.	.
SMILES	CHT block	ANO1 block	PHOSPHO1 inh	HDAC3 inhib	CHT PAM	ANO1 activ
S=c1[nH]nc(Cc2ccc(Br)cc2)n1/N=C/c1ccc(Cl)cc1	.	.	.	.	.	.
Fc1nc(N2CCCC2)c(F)c(Oc2ccccc2Oc2c(F)c(F)nc(N3CCCC3)c2F)c1F	.	.	.	.	.	.
N#CC1=C2SCN(c3ccccc3)CN2C(=O)CC1c1ccccc1Cl (stereo not drawn)	.	.	85.7	.	.	.
O=C(CN1CCN(Cc2ccc3c(c2)OCO3)CC1)c1c[nH]c2ccccc12	.	.	84.1	.	.	.
CCn1c(Cl)c(C=O)s/c1=N\S(=O)(=O)c1ccccc1	.	.	.	/	.	.
COc1cc([N+](=O)[O-])cc(/C=C2/SC(=S)N(Cc3ccccc3)C2=O)c1O	-5.76	.	.	.	.	.
O=C(NC1CC2CCC1C2)C1CCN(S(=O)(=O)c2ccc(-c3nn[nH]n3)cc2)CC1 (stereo not drawn)	.	.	.	.	.	.
C[N+](C)(CCOc1ccccc1)Cc1ccccc1	/	/	/	/	/	.
